Outcome data for 69 compounds are collected here from PubChem BioAssay AID1117361 (Southern Research Institute, 2015).

Out of some 3,600 compounds screened, about 900 (25%) were called active. No rule for the calls is given here. A selection follows. Results with a measured potency or affinity are listed apart.

The assay addresses Protein Tat (Human immunodeficiency virus type 1 group M subtype B (isolate HXB2)) (UniProt P04608). Put plainly: HIV-1 Tat–TAR interaction blockers – biochemical, fluorescence polarization, FAM-labeled TAR RNA, counter-screen for Vif-APOBEC3G degradation inhibitor project, dose response (AID 1117361). The following applies: Tat-TAR RNA binding; series mostly up to 100 µM. On the technique in general: In fluorescence polarisation assays a small probe gives low polarisation when free and higher when bound to something large.
In the case of `Cc1c(C(=O)O)oc2ccc(S(=O)(=O)N3CCC(C)CC3)cc12`, the call was inactive.
Take `CC(C)c1nc2ccccc2n1CCC(=O)O`: the outcome was inactive.
As for `CCOC(=O)CNc1nc2ccccc2n2c(C)nnc12`, the entry is “inactive”; as for `O=C1CN(C(=O)COC(=O)CCSc2ccccc2Cl)c2ccccc2N1`, “inactive”.
For `Cc1ccc(-c2nnc(SCC(=O)N3CC(C)CC(C)C3)o2)cc1C` (centres undefined), the compound was classed as inactive.
The result for `Cc1ccc(-n2nnc3c(=O)n(CC(=O)c4ccccc4)cnc32)cc1` reads “inactive”; that for `Cn1c(=O)c2c(nc(NCCc3ccccc3)n2Cc2ccccc2)n(C)c1=O`, “inactive”; that for `CC(=O)c1ccc(N2CCN(C(=O)C3CCC3)CC2)cc1`, “inactive”.
For `CC1(C)CC(=O)C2=C(C1)NCN(Cc1ccc3c(c1)OCO3)C2`, the outcome was inactive.
Regarding `COC(=O)c1cccc(NC(=O)c2ccc3c(c2)C(=O)N(CC2CCCO2)C3=O)c1` (centres undefined), the compound was classed as inactive.
As to `O=c1[nH]c2ccc(NS(=O)(=O)c3ccc(F)c(Cl)c3)cc2[nH]1`, the compound was called inactive.
With `O=C(O)c1cccc2c1Oc1ccccc1S2(=O)=O`, the call was inactive.
As for `CCN1CNC(=S)N(CCc2ccccc2)C1`, the outcome was inactive.
Regarding `CCOc1ccc2nc(Cl)c(C3CC(c4ccccc4)=NN3C(=O)c3cccs3)cc2c1` (centres undefined), the result was inactive.
With `O=C(NCCC1CCCCN1S(=O)(=O)c1ccc(F)cc1)C(=O)NCc1ccccn1` (centres undefined), the compound was called inactive.
Turning to `CC(C(=O)N1CCCCC1)n1ncn2cccc2c1=O` (centres undefined), the outcome was inactive.
In the case of `OCCN1CCN(CC(O)COc2ccc3ccccc3c2)CC1` (centres undefined), the outcome was inactive.
As to `CCOc1ccc(N(CC(=O)N2CCC(Cc3ccccc3)CC2)S(C)(=O)=O)cc1`, the result was inactive.
In the case of `C#CC[N+]1(CC#Cc2ccccc2)CCCC1`, the call was inactive.
As for `CC1(C(=O)O)Cc2ccccc2C(=O)O1` (centres undefined), the result was inactive.
Regarding `CC12CCC(C(=O)Nc3cc(F)ccc3F)(CC1=O)C2(C)C` (centres undefined), the outcome was inactive.
As for `CC1(C)CC(=O)C(N=Nc2ccc(Br)cc2)=C(O)C1`, the compound was called inactive.
The result for `O=C(c1ccc(S(=O)(=O)N2CCOCC2)cc1)N1CCN(c2cccc(Cl)c2)CC1` reads “inactive”; that for `CN(C)CCCN(CCCN(C)C)C(=S)Nc1ccc(S(=O)(=O)N2CCOCC2)cc1`, “inactive”; that for `COCc1nnc(NC(=O)c2ccc(S(=O)(=O)N(C)C3CCCCC3)cc2)o1`, “inactive”.
The result for `O=C(c1ccccc1S(=O)(=O)NCc1ccccc1)N1CCCC1` reads “inactive”.
The result for `C=CCn1c(Sc2nc(C)cs2)nc2c1c(=O)[nH]c(=O)n2C` reads “inactive”.
Turning to `O=C(NCc1cccnc1)C1c2ccccc2C(=O)N1C1CCCC1` (centres undefined), the call was inactive.
The result for `NNc1ccc([N+](=O)[O-])c2[nH][nH]c(=O)c12` reads “inactive”.
Consider `CCCNC(=O)c1ccccc1NC(=O)c1ccc(CSc2ccccc2)cc1`, for which the outcome was inactive.
As to `COc1ccc(-c2cc(C)nc(SCC(=O)c3cccc([N+](=O)[O-])c3)n2)cc1`, the compound was called inactive.
For `C=C1C(=O)C2=CC1CCC(=O)C1(C)CCC(OC(C)=O)C(C)(C)C1CC2O` (centres undefined), the outcome was inactive.
`CCn1c(SCC(=O)n2nc(C)cc2C)nnc1-c1ccc2c(c1)OCO2`: the compound was called inactive.
As for `O=C(/C=C/c1cccs1)N1CCN(c2ccc(O)cc2)CC1`, the entry is “inactive”; as for `O=C(Nc1ccc(Br)cn1)C1CCN(S(=O)(=O)c2cccs2)CC1`, “inactive”.
As for `Cc1ccc(Nc2nc3nonc3nc2N(C)C)cc1`, the call was inactive.
As for `CCc1nc2ccc(Cc3ccc4nc(CC)[nH]c4c3)cc2[nH]1`, the entry is “inactive”; as for `Cc1ccc(S(=O)(=O)N(CC(=O)N/N=C/c2cccc3c2OCCO3)c2ccccc2F)cc1`, “inactive”.
The result for `COCC(=O)Nc1nnc(COc2ccccc2)s1` reads “inactive”; that for `Cn1cnnc1SCC(=O)Nc1ccccc1C(=O)NC1CC1`, “inactive”.
As for `Cc1ccc(-n2c(Cc3cccn3C)nnc2SCC(=O)Nc2nnc(C)s2)cc1`, the entry is “inactive”; as for `N#Cc1ccccc1NC(=O)COC(=O)c1ccc(S(=O)(=O)N2CCCC2)cc1`, “inactive”.
For the compound `O=C(NC(=O)N1CCN(c2ccc([N+](=O)[O-])cn2)CC1)c1c(Cl)cccc1Cl`, the result was inactive.
With `CC1CC(C)CN(S(=O)(=O)c2ccc(NC(=O)c3ccc(=O)[nH]c3)cc2)C1` (centres undefined), the compound was called inactive.
For the compound `COc1ccc(-n2ncc3c(NCc4ccccn4)ncnc32)cc1`, the result was inactive.
The result for `CC(=O)Nc1ccc(S(=O)(=O)N2CCN(Cc3ccccn3)CC2)cc1` reads “inactive”; that for `COc1ccc(S(=O)(=O)N(CCc2ccccc2)CC(=O)NC(C)C)cc1`, “inactive”; that for `O=C(Cn1c(=O)oc2ccccc21)N1CCN(S(=O)(=O)c2ccccc2)CC1`, “inactive”.
The result for `CCOC(=O)N1CCN(c2c(NCc3ccccc3Cl)c(=O)c2=O)CC1` reads “inactive”; that for `CC(C)(C)OC(=O)N1CCN(c2ccc([N+](=O)[O-])cc2)CC1`, “inactive”.
The result for `CC(C)(C)C(=O)O/N=C(\N)c1c(Cl)cccc1Cl` reads “inactive”.
With `C=CCc1ccc(OCCOCCNCCCC)c(OC)c1`, the call was inactive.
As for `Cn1c(=O)c2c(nc(CN3CCOCC3)n2CCN2CCOCC2)n(C)c1=O`, the entry is “inactive”; as for `COc1ccc(CCNC(=O)CSc2nc(-c3ccco3)cc(C(F)(F)F)n2)cc1`, “inactive”; as for `O=C(CSc1nc(-c2ccccc2)cc(C(F)(F)F)n1)c1cccc([N+](=O)[O-])c1`, “inactive”.
As for `Cc1c(F)cccc1NC(=O)CCCCCC1NC(=O)NC1C` (centres undefined), the entry is “inactive”; as for `Cc1ccc(S(=O)(=O)C(F)(F)F)cc1NC(=O)c1cccnc1`, “inactive”; as for `COc1cc([N+](=O)[O-])ccc1NC(=O)Oc1ccc(NC(C)=O)cc1`, “inactive”.
As for `O=c1cc(-c2ccc(O)c(O)c2)oc2cc(O)c(C3OC(CO)C(O)C(O)C3O)c(O)c12` (centres undefined), the entry is “inactive”.
As to `CC1C(=O)N2CCCc3cc(NC(=O)C(=O)NCc4cccnc4)cc1c32` (centres undefined), the call was inactive.
For the compound `COc1cc(C2Nc3ccccc3C(=O)N2c2ccccc2)ccc1O` (centres undefined), the call was inactive.
Regarding `Clc1ccc(-c2nc3cnccn3c2Nc2ccc3c(c2)OCO3)cc1`, the call was inactive.
With `COc1cccc(-c2cc(C(=O)Nc3c(C)n(C)n(-c4ccccc4)c3=O)no2)c1`, the call was inactive.
Regarding `CC[n+]1ccc(C)c2cc(S(=O)C(F)(F)F)ccc21` (centres undefined), the compound was classed as inactive.
As for `COc1ccc(CNC(=O)c2ccc(NC(=O)C3CCCO3)cc2)cc1` (centres undefined), the entry is “inactive”; as for `COc1ccc(C(=O)Nc2nncs2)cc1S(=O)(=O)N1CC(c2ccccc2)CC1=O` (centres undefined), “inactive”; as for `COC(=O)C(C(=O)Nc1ccc(OC)cc1)C1CCCCCC1` (centres undefined), “inactive”.
On to `COCCn1nnnc1C(c1cccs1)N1CCN(c2cc(C)ccc2C)CC1` (centres undefined), for which the compound was classed as inactive.
The result for `Cc1ccc(C(=O)OC2CCS(=O)(=O)c3sccc32)cc1` (centres undefined) reads “inactive”.
